This experiment concerns the target Genome polyprotein (dengue virus type 2) (UniProt P29990).
[1] abbreviates: Thailand/16681/1984, Concentration 25.0 uM, Number of replicates 1.0.

The structures appear in SMILES notation. Screen size: about 2,000 compounds; about 110 (5.5%) showed an effect of 50% or more. This excerpt belongs to a sample that is enriched for strong results.

On to `CCCC[C@H](NC(C)=O)C(=O)N[C@H](C(=O)NCc1ccc(C(N)=O)cc1)c1ccc(OCc2ccccc2)cc1`, for which the inhibition (Thailand/16681/1984, Concentration 49.5 uM, Number of replicates 2.0, Standard deviation 4.54767597440597 %) worked out at 18.2%; the inhibition (Thailand/16681/1984, Concentration 99.01 uM, Number of replicates 2.0, Standard deviation 0.08657569598756192 %) turned out to be 99.9%; the inhibition (Thailand/16681/1984, Concentration 198.0 uM, Number of replicates 2.0, Standard deviation 0.08274539039489186 %) came out at 99.7%.

In the case of `c1cnc(C2CCN(Cc3c[nH]c4ccccc34)CC2)nc1`, the inhibition by setting is: (Thailand/16681/1984, Concentration 49.5 uM, Number of replicates 2.0, Standard deviation 0.0814293971969877 %) -4.94%; (Thailand/16681/1984, Concentration 99.01 uM, Number of replicates 2.0, Standard deviation 1.1974150626674833 %) -3.24%; (Thailand/16681/1984, Concentration 198.0 uM, Number of replicates 2.0, Standard deviation 1.6263665310687148 %) -1.42%.

`COC(=O)c1csc(Cn2ncc(C3CCNCC3)c2C)n1`: the inhibition (Thailand/16681/1984, Concentration 49.5 uM, Number of replicates 2.0, Standard deviation 0.7717951129802201 %) is -5.62%; the inhibition (Thailand/16681/1984, Concentration 99.01 uM, Number of replicates 2.0, Standard deviation 0.8815947340216488 %) is -4.23%; the inhibition (Thailand/16681/1984, Concentration 198.0 uM, Number of replicates 2.0, Standard deviation 1.4332580373412276 %) was -2.98%.

As to `O=C(Cc1cnc[nH]1)NC1CCN(C(=O)c2cccc3[nH]ncc23)CC1`, the inhibition is, setting by setting: (Thailand/16681/1984, Concentration 49.5 uM, Number of replicates 2.0, Standard deviation 0.5712330544607026 %) -0.001%; (Thailand/16681/1984, Concentration 99.01 uM, Number of replicates 2.0, Standard deviation 0.88648652906749 %) 0.297%; (Thailand/16681/1984, Concentration 198.0 uM, Number of replicates 2.0, Standard deviation 1.4162803173835237 %) -0.087%.

On to `O=Cc1ccc(N2CCC(C(=O)Nc3n[nH]c4ccc(Br)cc34)CC2)cc1`, for which, under setting [1], the inhibition amounted to 10.1%.

On to `CCN(CC)S(=O)(=O)c1ccc(NC(=O)C2CCN(c3ccc(C=O)cc3)CC2)cc1`, for which, under setting [1], the inhibition is 12.2%.

For the compound `O=C(Nc1cc2c(cc1C1CC1)CNC2)c1cc(F)cc2[nH]ncc12`, the inhibition reads like this: (Thailand/16681/1984, Concentration 99.5 uM, Number of replicates 2.0, Standard deviation 0.34945873996674337 %) 63.1%; (Thailand/16681/1984, Concentration 295.6 uM, Number of replicates 2.0, Standard deviation 0.6526301250248825 %) 85.2%.

With `COc1cc(Cc2c(-c3ccc(F)cc3)noc2C)nc(N2CCNCC2)n1`, the inhibition (Thailand/16681/1984, Concentration 49.5 uM, Number of replicates 2.0, Standard deviation 0.4285559202279565 %) is -0.048%; the inhibition (Thailand/16681/1984, Concentration 99.01 uM, Number of replicates 2.0, Standard deviation 0.4007548684992308 %) turned out to be 1.07%; the inhibition (Thailand/16681/1984, Concentration 198.0 uM, Number of replicates 2.0, Standard deviation 0.4757654271085549 %) came out at 6.24%.

For `O=Cc1ccc(N2CCC(C(=O)NCc3c(F)ccc(F)c3F)CC2)cc1`, under setting [1], the inhibition was found to be 12.3%.

As for `O=Cc1ccc(N2CCC(C(=O)NCCc3ccc(Cl)c(Cl)c3)CC2)cc1`, the inhibition under setting [1] came to 11.5%.

Regarding `CCN(CC)C1CCN(C(=O)C2CCN(c3ccc(C=O)cc3)CC2)CC1`, the inhibition under setting [1] came to 12.6%.

`C[C@@H](NC(=O)c1cc(Cl)ccc1NS(=O)(=O)c1ccc(Oc2ccccc2Cl)cc1)C1COC1`: the inhibition turned out to be 59.2% (Thailand/16681/1984, Concentration 49.5 uM, Number of replicates 2.0, Standard deviation 0.4885797549298071 %); 68.4% (Thailand/16681/1984, Concentration 99.01 uM, Number of replicates 2.0, Standard deviation 0.152624190876378 %); 59.2% (Thailand/16681/1984, Concentration 198.0 uM, Number of replicates 2.0, Standard deviation 0.02447349481851786 %).

For the compound `C[C@@H](NC(=O)c1cc(Cl)ccc1NS(=O)(=O)c1ccc(Oc2ccccc2Cl)cc1)[C@H]1CCCO1`, the inhibition (Thailand/16681/1984, Concentration 49.5 uM, Number of replicates 2.0, Standard deviation 0.29635236214386457 %) turned out to be 82.5%; the inhibition (Thailand/16681/1984, Concentration 99.01 uM, Number of replicates 2.0, Standard deviation 0.052507555399236044 %) is 84.4%; the inhibition (Thailand/16681/1984, Concentration 198.0 uM, Number of replicates 2.0, Standard deviation 0.13838732262418607 %) was determined as 80.7%.

Regarding `Cc1cnccc1NC(=O)c1cc(C2CCCC2)n(C)c1C`, the inhibition was -3.53% (Thailand/16681/1984, Concentration 49.5 uM, Number of replicates 2.0, Standard deviation 1.895573393565592 %); -1.88% (Thailand/16681/1984, Concentration 99.01 uM, Number of replicates 2.0, Standard deviation 0.7217418528634704 %); 0.718% (Thailand/16681/1984, Concentration 198.0 uM, Number of replicates 2.0, Standard deviation 1.3851925911876457 %).

As for `CCCCCNC(=O)c1cc(Cl)ccc1NS(=O)(=O)c1ccc(Oc2ccccc2Cl)cc1`, the inhibition runs as follows: (Thailand/16681/1984, Concentration 49.5 uM, Number of replicates 2.0, Standard deviation 0.23227296801747743 %) 78.7%; (Thailand/16681/1984, Concentration 99.01 uM, Number of replicates 2.0, Standard deviation 0.006678758202430312 %) 76.9%; (Thailand/16681/1984, Concentration 198.0 uM, Number of replicates 2.0, Standard deviation 0.04271599955318515 %) 65.6%.

Take `CC[C@H](C#N)NC(=O)c1cc(Cl)ccc1NS(=O)(=O)c1ccc(Oc2ccccc2Cl)cc1`: the inhibition is, setting by setting: (Thailand/16681/1984, Concentration 49.5 uM, Number of replicates 2.0, Standard deviation 0.706613157296788 %) 44.6%; (Thailand/16681/1984, Concentration 99.01 uM, Number of replicates 2.0, Standard deviation 0.473003628419333 %) 22.1%; (Thailand/16681/1984, Concentration 198.0 uM, Number of replicates 2.0, Standard deviation 1.2548162043536224 %) 2.91%.

Regarding `CC(C)CNC(=O)c1cc(Cl)ccc1NS(=O)(=O)c1ccc(Oc2ccccc2Cl)cc1`, the inhibition by setting is: (Thailand/16681/1984, Concentration 49.5 uM, Number of replicates 2.0, Standard deviation 0.23411798845789034 %) 89.6%; (Thailand/16681/1984, Concentration 99.01 uM, Number of replicates 2.0, Standard deviation 0.14645254355523077 %) 88.7%; (Thailand/16681/1984, Concentration 198.0 uM, Number of replicates 2.0, Standard deviation 0.2542297902177128 %) 84.4%.

For `CNC(=O)[C@@H](C)CNS(=O)(=O)c1ccc(Oc2ccccc2Cl)cc1`, the inhibition was -0.747% (Thailand/16681/1984, Concentration 49.5 uM, Number of replicates 2.0, Standard deviation 0.8337442367954725 %); 0.957% (Thailand/16681/1984, Concentration 99.01 uM, Number of replicates 2.0, Standard deviation 0.25212885411314173 %); 2.51% (Thailand/16681/1984, Concentration 198.0 uM, Number of replicates 2.0, Standard deviation 0.23111814436827896 %).

Consider `C[C@@H](CS(C)(=O)=O)NC(=O)c1cc(Cl)ccc1NS(=O)(=O)c1ccc(Oc2ccccc2Cl)cc1`, for which the inhibition was 51.1% (Thailand/16681/1984, Concentration 49.5 uM, Number of replicates 2.0, Standard deviation 0.5989303195749703 %); 57% (Thailand/16681/1984, Concentration 99.01 uM, Number of replicates 2.0, Standard deviation 0.4213875631597994 %); 43% (Thailand/16681/1984, Concentration 198.0 uM, Number of replicates 2.0, Standard deviation 0.24651523106627876 %).

As for `COC[C@@H](C)CNC(=O)c1cc(Cl)ccc1NS(=O)(=O)c1ccc(Oc2ccccc2Cl)cc1`, the inhibition amounted to 82.2% (Thailand/16681/1984, Concentration 49.5 uM, Number of replicates 2.0, Standard deviation 0.2816677257730929 %); 83.8% (Thailand/16681/1984, Concentration 99.01 uM, Number of replicates 2.0, Standard deviation 0.03025941418209339 %); 76.9% (Thailand/16681/1984, Concentration 198.0 uM, Number of replicates 2.0, Standard deviation 0.3452939569842909 %).

The term inhibition denotes the relative decrease from the control value, in per cent.

These data come from ChEMBL document CHEMBL5606460, “ASAP - DENV-2 NS2B-NS3 protease fluorescence single point” (2024).
